One test concerns ACVR1. Set-up: species or system human, MV4-11 + K-562 + COLO205 + SK-N-BE2 + OVCAR-8. The note with it: read-out: apparent Kd; compound concentrations:100 nM and 1000 nM (sheet 'Samples'); n = 1.
Consider `Cc1cc(O)cc(C)c1/C=C/c1cncc(C(N)=O)c1` [GW435821X_KCGS], for which the potency estimated from few doses is 0.107 µM.

With `CCN1CCN(CCCC(=O)Nc2n[nH]c3nc(-c4ccc(O)cc4)c(Br)cc23)CC1` [SB-731579], the potency estimated from few doses was 0.914 µM.

In the case of `CN1C(=O)[C@@H](NC(=O)c2cc(Cc3ccccc3)on2)COc2ccccc21` [GSK481], the potency estimated from few doses is 1.27 µM.

With `O=C(Nc1n[nH]c2nc(-c3ccc(O)cc3)ccc12)C1CC1` [SB-710363], the potency estimated from few doses was 1.21 µM.

The test system of another test is NQO2. On the set-up: species or system human, MV4-11 + K-562 + COLO205 + SK-N-BE2 + OVCAR-8. The conditions noted are these: read-out: apparent Kd; compound concentrations:100 nM and 1000 nM (sheet 'Samples'); n = 1.
Turning to `O=C(c1ccc(-c2cc(-c3c[nH]nc3-c3ccccn3)ccn2)cc1)N1CCCC1` [GW792479X], the potency estimated from few doses is 1.39 µM.

As for `c1ccc(-c2n[nH]cc2-c2ccnc(-c3ccc(OCCN4CCOCC4)cc3)c2)nc1` [GW695874X], the potency estimated from few doses is 0.256 µM.

`Cl.c1ccc(-c2n[nH]cc2-c2ccnc(-c3ccc(CN4CCOCC4)cc3)c2)nc1` [GW776245A]: the potency estimated from few doses is 0.243 µM.

For `c1ccc(-c2n[nH]cc2-c2ccnc(-c3ccc(OCCn4ccnc4)cc3)c2)nc1` [GW711782X], the potency estimated from few doses is 0.0711 µM.

As for `COc1ccc(-c2cc(-c3c[nH]nc3-c3ccccn3)ccn2)cc1` [GW679410X], the potency estimated from few doses is 0.168 µM.

The next test concerns PRKD2. On the set-up: species or system human, MV4-11 + K-562 + COLO205 + SK-N-BE2 + OVCAR-8. The note with it: read-out: apparent Kd; compound concentrations:100 nM and 1000 nM (sheet 'Samples'); n = 1.
In the case of `Nc1nc(-c2cccc(Cl)c2)c(-c2ccc3ncccc3n2)s1` [GW780159X], the potency estimated from few doses was 0.815 µM.

As to `Cc1csc(-c2nc(Nc3ccncc3)c3ccccc3n2)n1` [GW869640X], the potency estimated from few doses is 0.191 µM.

Turning to `Cc1cccc(-c2nc(C)cc(Nc3ccncc3)n2)n1` [GSK257997A], the potency estimated from few doses is 0.408 µM.

Take `c1ccc(-c2n[nH]cc2-c2ccnc(-c3ccc(OCCN4CCOCC4)cc3)c2)nc1` [GW695874X]: the potency estimated from few doses is 0.648 µM.

On to `c1ccc(-c2n[nH]cc2-c2ccnc(-c3ccc(OCCn4ccnc4)cc3)c2)nc1` [GW711782X], for which the potency estimated from few doses is 2.16 µM.

For `COc1ccc2nc(-c3cccc(C)n3)nc(Nc3ccncc3)c2c1` [GSK204919_KCGS], the potency estimated from few doses is 0.0126 µM.

With `Cc1cccc(-c2cc(Nc3ccncc3)c3ccccc3n2)n1` [GSK223675A], the potency estimated from few doses was 0.293 µM.

The subject of a further test is PRKD3. Set-up: species or system human, MV4-11 + K-562 + COLO205 + SK-N-BE2 + OVCAR-8. The conditions noted are these: read-out: apparent Kd; compound concentrations:100 nM and 1000 nM (sheet 'Samples'); n = 1.
As to `Cc1csc(-c2nc(Nc3ccncc3)c3ccccc3n2)n1` [GW869640X], the potency estimated from few doses is 0.504 µM.

`Cc1cccc(-c2nc(C)cc(Nc3ccncc3)n2)n1` [GSK257997A]: the potency estimated from few doses was 1.59 µM.

With `c1ccc(-c2n[nH]cc2-c2ccnc(-c3ccc(OCCN4CCOCC4)cc3)c2)nc1` [GW695874X], the potency estimated from few doses is 1.46 µM.

Regarding `COc1ccc2nc(-c3cccc(C)n3)nc(Nc3ccncc3)c2c1` [GSK204919_KCGS], the potency estimated from few doses is 0.00821 µM.

`Cc1cccc(-c2cc(Nc3ccncc3)c3ccccc3n2)n1` [GSK223675A]: the potency estimated from few doses is 0.59 µM.

(Values after article PMC11062922 (Nature Chemical Biology, 2023).)
